This passage reports growth inhibition results from PubChem BioAssay (NCI).

Each structure is given as a SMILES string. The panel holds about 79,000 compounds, 15% with a hit somewhere; the sample as a whole holds those more often. A number with no mark means an inactive call. Calls of active or inactive are those of the source. Cut-off read from the data, not from the text of the source: active = growth inhibition above about 70%; inactive = the rest.

A short description of assay [1]: NCI Yeast Anticancer Drug Screen. Data for the rad50 strain (AID 155).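 Note: 0% = growth of vehicle-only cultures of the same strain.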 The conditions noted are these: S. cerevisiae rad50 strain growth inhibition, hits give high values. The procedure, abridged:
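Inhibition values express reduced yeast growth in compound-treated cultures relative to vehicle-treated controls.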

A short description of assay [2]: NCI Yeast Anticancer Drug Screen. Data for the mec2-1 strain (AID 157). As to conditions: S. cerevisiae mec2-1 strain, hits give high values. The procedure, abridged:
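Yeast mec2-1 mutant treated with compound. Readout: growth inhibition vs vehicle controls.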

Assay [3] is described as follows: NCI Yeast Anticancer Drug Screen. Data for the sgs1 mgt1 strain (AID 161).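 Note: 0% = growth of cultures given vehicle only.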 As to conditions: S. cerevisiae sgs1 mgt1 strain, hits give high values. Summed up: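 Mutant yeast exposed to compound; growth scored against vehicle-only wells.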
Assay [4] is described as follows: NCI Yeast Anticancer Drug Screen. Data for the cln2 rad14 strain (AID 165).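 Note: 0% = growth equal to vehicle treated cultures.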 As to conditions: S. cerevisiae cln2 rad14 strain, hits give high values. Summed up: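 cln2 rad14 yeast strain; compound exposure; growth inhibition read vs vehicle controls.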
Assay [5] is described as follows: NCI Yeast Anticancer Drug Screen. Data for the bub3 strain (AID 167). The conditions noted are these: S. cerevisiae bub3 mutant strain, hits give high values. The procedure, abridged:
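Steps: expose the mutant yeast strain to compound; grow alongside vehicle-treated cultures; measure growth; express inhibition against the vehicle cultures.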

Assay [6] in a line: NCI Yeast Anticancer Drug Screen. Data for the mlh1 rad18 strain (AID 175). As to conditions: S. cerevisiae mlh1 rad18 strain growth inhibition, hits give high values. Summed up:
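Yeast w/ defined DNA-repair lesions; compound exposure; growth vs vehicle controls → % inhibition.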

Where [7] appears, read: at 5.0 µM (retest, dose inferred, filed as 0.5).
[8] abbreviates: at 50.0 µM (retest, dose inferred, filed as 5.0).

With `NC(=O)C1(Br)C=[N+](Cc2ccccc2)CCC1` (stereo not given), the growth inhibition in assay [1] (setting [7]) was 0%; in assay [1] (setting [8]), -2%; in assay [1] (at 50.0 µM), 29.2%; in assay [2] (setting [7]), 3%; in assay [2] (setting [8]), -3%; in assay [2] (at 50.0 µM), 11.9%. The growth inhibition in assay [3] (setting [7]) was -3%; in assay [3] (setting [8]), -4%; in assay [3] (at 50.0 µM) it was 11.8%; in assay [4] (setting [7]) it was -2%; in assay [4] (setting [8]), -3%; in assay [4] (at 50.0 µM), 13.9%. Besides, the growth inhibition in assay [5] (setting [7]) was -2%; in assay [5] (setting [8]), -6%; in assay [5] (at 50.0 µM), -3.4%; in assay [6] (setting [7]) it was 2%; in assay [6] (setting [8]), 1%; in assay [6] (at 50.0 µM) it was 24.4%.

For `COc1ccc(/C(C#N)=C(/N)SCc2ccccc2Cl)cc1`, the growth inhibition was -3% in assay [1] (setting [7]); 14% in assay [1] (setting [8]); 90.9% (active) in assay [1] (at 50.0 µM); -2% in assay [2] (setting [7]); 14% in assay [2] (setting [8]); 64.9% in assay [2] (at 50.0 µM). The growth inhibition in assay [3] (setting [7]) was 10%; in assay [3] (setting [8]), 36%; in assay [3] (at 50.0 µM), 97.2% (active); in assay [4] (setting [7]), -7%; in assay [4] (setting [8]) it was 15%; in assay [4] (at 50.0 µM), 66.8%. The growth inhibition in assay [5] (setting [7]) was 3%; in assay [5] (setting [8]) it was 49%; in assay [5] (at 50.0 µM), 83.5% (active); in assay [6] (setting [7]), -1%; in assay [6] (setting [8]) it was 34%; in assay [6] (at 50.0 µM), 90% (active).

Take `ClC1=CC(Cl)=C2N=C(C(Cl)(Cl)Cl)N=C3N=C(C(Cl)(Cl)Cl)N=C1N32`: the growth inhibition is 29% in assay [1] (setting [7]); 80% (active) in assay [1] (setting [8]); 99.3% (active) in assay [1] (at 50.0 µM); 4% in assay [2] (setting [7]); 88% (active) in assay [2] (setting [8]); 99.5% (active) in assay [2] (at 50.0 µM). The growth inhibition was 44% in assay [3] (setting [7]); 85% (active) in assay [3] (setting [8]); 99.2% (active) in assay [3] (at 50.0 µM); 12% in assay [4] (setting [7]); 57% in assay [4] (setting [8]); 99% (active) in assay [4] (at 50.0 µM). Moreover, the growth inhibition in assay [5] (setting [7]) was 21%; in assay [5] (setting [8]) it was 94% (active); in assay [5] (at 50.0 µM), 99.3% (active); in assay [6] (setting [7]), 36%; in assay [6] (setting [8]), 86% (active); in assay [6] (at 50.0 µM) it was 99% (active).

With `COc1cccc2c1OC(c1ccc(Cl)cc1)C([N+](=O)[O-])=C2` (stereo not given), the growth inhibition in assay [1] (setting [7]) was 94% (active); in assay [1] (setting [8]), 96% (active); in assay [1] (at 50.0 µM), 85.7% (active); in assay [2] (setting [7]) it was 95% (active); in assay [2] (setting [8]), 95% (active); in assay [2] (at 50.0 µM) it was 89% (active). Moreover, the growth inhibition in assay [3] (setting [7]) was 93% (active); in assay [3] (setting [8]), 96% (active); in assay [3] (at 50.0 µM), 87.6% (active); in assay [4] (setting [7]), 86% (active); in assay [4] (setting [8]), 95% (active); in assay [4] (at 50.0 µM), 81.8% (active). Besides, the growth inhibition in assay [5] (setting [7]) is 97% (active); in assay [5] (setting [8]), 96% (active); in assay [5] (at 50.0 µM), 85.5% (active); in assay [6] (setting [7]), 96% (active); in assay [6] (setting [8]), 95% (active); in assay [6] (at 50.0 µM), 84% (active).

As for `COC(=O)C1C(=O)CC(c2ccccc2)C1c1ccccc1` (stereo not given), the growth inhibition in assay [1] (setting [7]) is 2%; in assay [1] (setting [8]) it was -4%; in assay [1] (at 50.0 µM), 6.5%; in assay [2] (setting [7]), 1%; in assay [2] (setting [8]) it was -3%; in assay [2] (at 50.0 µM) it was -6.25%. The growth inhibition in assay [3] (setting [7]) was -1%; in assay [3] (setting [8]), -4%; in assay [3] (at 50.0 µM), -7.85%; in assay [4] (setting [7]), 0%; in assay [4] (setting [8]), -5%; in assay [4] (at 50.0 µM), 15.8%. Moreover, the growth inhibition in assay [5] (setting [7]) was 7%; in assay [5] (setting [8]) it was 10%; in assay [5] (at 50.0 µM), 1.2%; in assay [6] (setting [7]), 0%; in assay [6] (setting [8]) it was -3%; in assay [6] (at 50.0 µM) it was -0.75%.

For the molecule `O=C(COC(=O)C(c1ccccc1)c1ccccc1)c1ccc(Br)cc1`, the growth inhibition in assay [1] (setting [7]) is -2%; in assay [1] (setting [8]), 28%; in assay [1] (at 50.0 µM) it was 45.9%; in assay [2] (setting [7]), -1%; in assay [2] (setting [8]) it was 23%; in assay [2] (at 50.0 µM), 11%. Also, the growth inhibition in assay [3] (setting [7]) is 0%; in assay [3] (setting [8]), 35%; in assay [3] (at 50.0 µM), -4.25%; in assay [4] (setting [7]), -5%; in assay [4] (setting [8]), 28%; in assay [4] (at 50.0 µM), 11.1%. Besides, the growth inhibition in assay [5] (setting [7]) is 10%; in assay [5] (setting [8]) it was 62%; in assay [5] (at 50.0 µM) it was 88% (active); in assay [6] (setting [7]) it was -1%; in assay [6] (setting [8]) it was 27%; in assay [6] (at 50.0 µM) it was 20.9%.

As to `O=C(NCc1ccccc1)N1CCN(c2ccccc2)C1=O`, the growth inhibition is -3% in assay [1] (setting [7]); 3% in assay [1] (setting [8]); 47% in assay [1] (at 50.0 µM); -3% in assay [2] (setting [7]); -5% in assay [2] (setting [8]); 2.65% in assay [2] (at 50.0 µM). The growth inhibition is -3% in assay [3] (setting [7]); -1% in assay [3] (setting [8]); -2.15% in assay [3] (at 50.0 µM); -4% in assay [4] (setting [7]); 13% in assay [4] (setting [8]); 36.5% in assay [4] (at 50.0 µM). In addition, the growth inhibition was 4% in assay [5] (setting [7]); 12% in assay [5] (setting [8]); 6.95% in assay [5] (at 50.0 µM); -4% in assay [6] (setting [7]); -4% in assay [6] (setting [8]); 11.7% in assay [6] (at 50.0 µM).

Turning to `CCOC(=O)C(N=Nc1ccc(Br)c(C)c1)C(C)=O` (stereo not given), the growth inhibition in assay [1] (setting [7]) is -4%; in assay [1] (setting [8]), 81% (active); in assay [1] (at 50.0 µM), 92.2% (active); in assay [2] (setting [7]) it was -7%; in assay [2] (setting [8]), 27%; in assay [2] (at 50.0 µM), 84.1% (active). Also, the growth inhibition in assay [3] (setting [7]) was 1%; in assay [3] (setting [8]), 92% (active); in assay [3] (at 50.0 µM) it was 98% (active); in assay [4] (setting [7]), 11%; in assay [4] (setting [8]), 50%; in assay [4] (at 50.0 µM) it was 76.8% (active). Besides, the growth inhibition in assay [5] (setting [7]) is -6%; in assay [5] (setting [8]), 64%; in assay [5] (at 50.0 µM), 88% (active); in assay [6] (setting [7]) it was 4%; in assay [6] (setting [8]) it was 88% (active); in assay [6] (at 50.0 µM), 97.5% (active).

In the case of `CCN(CC)CCC(=O)/C=C/c1ccc(C)cc1`, the growth inhibition in assay [1] (setting [7]) is 4%; in assay [1] (setting [8]), 97% (active); in assay [1] (at 50.0 µM) it was 57.4%; in assay [2] (setting [7]) it was 9%; in assay [2] (setting [8]) it was 99% (active); in assay [2] (at 50.0 µM), 10.9%. In addition, the growth inhibition in assay [3] (setting [7]) is 4%; in assay [3] (setting [8]), 99% (active); in assay [3] (at 50.0 µM), 18.6%; in assay [4] (setting [7]), 3%; in assay [4] (setting [8]), 97% (active); in assay [4] (at 50.0 µM), 50%. For the same molecule, the growth inhibition in assay [5] (setting [7]) is 7%; in assay [5] (setting [8]) it was 99% (active); in assay [5] (at 50.0 µM), 15.1%; in assay [6] (setting [7]) it was 6%; in assay [6] (setting [8]), 99% (active); in assay [6] (at 50.0 µM) it was 24.1%.

On to `CCCCN(CCO)CCNc1ccc(C)c2sc3ccccc3c(=O)c12`, for which the growth inhibition in assay [1] (setting [7]) was 17%; in assay [1] (setting [8]), 99% (active); in assay [1] (at 50.0 µM), 99.7% (active); in assay [2] (setting [7]), 14%; in assay [2] (setting [8]) it was 99% (active); in assay [2] (at 50.0 µM), 99.8% (active). The growth inhibition in assay [3] (setting [7]) is 29%; in assay [3] (setting [8]) it was 100% (active); in assay [3] (at 50.0 µM) it was 99.6% (active); in assay [4] (setting [7]), 17%; in assay [4] (setting [8]) it was 99% (active); in assay [4] (at 50.0 µM) it was 99.7% (active). The growth inhibition was 24% in assay [5] (setting [7]); 99% (active) in assay [5] (setting [8]); 99.6% (active) in assay [5] (at 50.0 µM); 22% in assay [6] (setting [7]); 99% (active) in assay [6] (setting [8]); 95.5% (active) in assay [6] (at 50.0 µM).
